Laboratory results as given in the supplement of paper PMC4237247.

Test system: HeLa
Assay: percent cells in G1/S phase; higher = more G1/S content
Details: 10 µM; 20 h; hit class: G2/M-phase inhibitor
Description: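 HTS of 79,827 drug-like compounds at 10 uM. HeLa cells in 384-well plates were treated for 20 h, fixed, stained with Vybrant DyeCycle Green and scanned on an Acumen eX3 cytometer to give per-well cell cycle profiles. Only G2/M hits (>=67% G2/M) are listed.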

Row | SMILES | percent cells in G1/S phase [%]
1 | CN1Cc2c(ccc3c2OCO3)[C@@H]2[C@H]1c1cc3c(cc1C[C@@H]2O)OCO3 [Chelidonine monohydrate (+)] | 19.8
